Assay results published in ChEMBL document CHEMBL3988442, “University of Dundee, Small-Polar-MMV Screening Library” (2021).
Hit rate of the full screen: of about 48,000 compounds, about 13,000 (27%) showed an effect of 50% or more. Some of the results follow.

test system: Wolbachia pipientis; experiment: Anti-Wolbachia Cell-Based Screen; format: functional; set-up: scale not given: in the data most compounds retested in dose-response had high values; details: 5 µM

SMILES | Percent Effect [%]
CCN(CC)CCNC(=O)CCc1c(C)nn(-c2ccccc2Cl)c1C | 121.6
CC(C)N1CCN2C(=O)N(C3CCCCC3)C[C@H]2C1 | 0.5796
COc1ccc(S(=O)(=O)NC(=O)COC2CCCC2)cc1 | 110.1
CC(C)c1nc(/C=C/c2cnn(-c3ccc(Cl)cc3)c2)ncc1C(=O)O | -7.437
Fc1ccc(CN2CCc3ncnc(C4CCOC4)c3CC2)cc1.O=C(O)C(F)(F)F (stereo not drawn) | -4.98
CCC(=O)Nc1ccc2c(c1)C1(CCOCC1)CN2CCF.O=C(O)C(F)(F)F | 102.7
CCn1cnnc1CNC(=O)N1CCC(C(=O)NC)CC1 | -5.598
CC(CCS(C)(=O)=O)NC(=O)NCc1ccc2ccccc2c1 (stereo not drawn) | -7.499
Cc1ncc(CN2CC[C@@](C)(O)[C@H](Oc3cccc(F)c3)C2)cn1 | 104.1
Cc1noc2ncc(C(=O)N3CCCC(n4ccnc4C)C3)cc12 (stereo not drawn) | -5.392
CNC(=O)[C@H]1C[C@@H]2CN(C(=O)c3cnc(C)cn3)C[C@@H]2N1C | 18.09
C/C=C(\C)CN1C[C@H](NC(=O)CN2CCCC2=O)[C@@H](c2ccc(C)o2)C1 | 97.75
O=C(NCc1ccc(F)cc1F)C(c1cccnc1)N1CCOCC1 (stereo not drawn) | -3.204
CC(=O)NC[C@H]1OC[C@@H](NC2CCC(F)(F)CC2)[C@@H]1O | -10
O=S1(=O)COCCN1Cc1ccc(F)cc1Cl | 116.6
CCN1CCC(NC(=O)CN2CCc3c(ncn3C3CC3)C2)CC1 | 104
Cc1nc(CN2C(=O)CC[C@@H]3[C@H]2CCN3C(=O)c2ccc[nH]2)cs1 | -9.626
CN(C)[C@@H]1CCN(C(=O)c2ccco2)[C@H]1Cc1cnn(C)c1.O=C(O)C(F)(F)F | -8.002
CN(C)C(C(=O)NCC1(O)CCCCC1)c1cccc(F)c1 (stereo not drawn) | 11.81
COCCNC(=O)C1(CCCc2cccnc2)CCCN1C (stereo not drawn) | 112.4
CC(C)c1nc(C2CCCN(C(=O)CN3CCCNC3=O)C2)no1 (stereo not drawn) | 6.733
CN(C)c1cncc(-c2ccnc3c2ccn3C)n1 | -34.59
CNC(=O)Cc1ccccc1NC(=O)NCc1ccc(SC)cc1 | -2.376
CS(=O)(=O)NCc1cnc2n1CCN(Cc1ccsc1)CC2.O=C(O)C(F)(F)F | -2.337
Cc1ccccc1CNC(=O)CNc1ccc(OC2CCOC2)cc1 (stereo not drawn) | 97.09
CCc1cnc(N2CCCOC(CN3CCCC3)C2)nc1 (stereo not drawn) | -1.454
CCc1cc(CN(C)C(=O)C2CC(=O)N(c3cccc(O)c3)C2)on1 (stereo not drawn) | -10.41
Cc1cnn(CC2CN(CCc3ccncc3)CCO2)c1 (stereo not drawn) | -9.167
